Assay results taken from PubChem BioAssay (NCI).
The panel holds about 83,000 compounds, 20% with a hit somewhere; the sample as a whole holds those more often.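 How to read the values: 0–100, growth inhibition (40 = 60% inhibited); 0, no net growth; -100 to 0, cell death (-40 = 40% of starting cells died; -100 = all dead).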 Unmarked numbers belong to inactive results. Calls of active or inactive are those of the source. The calls were made as follows: active = growth percent below 10; inactive = the rest.

Assays:
Test in all cases: NCI-60 one-dose screen, 48 h (100 = growth as untreated, 0 = no growth, -100 = all killed)
Conditions in all cases: 10 µM unless noted
[1] = test system: DU-145 prostate
[2] = test system: K-562 leukemia
[3] = test system: MALME-3M melanoma
[4] = test system: MDA-MB-231 breast
[5] = test system: RXF 393 renal
[6] = test system: SF-268 CNS
[7] = test system: SF-539 CNS
[8] = test system: UACC-257 melanoma
[9] = test system: M14 melanoma
[10] = test system: HCT-15 colon
[11] = test system: HT29 colon
[12] = test system: SNB-75 CNS
[13] = test system: SNB-19 CNS
[14] = test system: U251 CNS
[15] = test system: PC-3 prostate
[16] = test system: SK-MEL-5 melanoma
[17] = test system: UACC-62 melanoma
[18] = test system: LOX IMVI melanoma
[19] = test system: SK-MEL-28 melanoma

| Structure (SMILES) | growth [1] | growth [2] | growth [3] | growth [4] | growth [5] | growth [6] | growth [7] | growth [8] | growth [9] | growth [10] | growth [11] | growth [12] | growth [13] | growth [14] | growth [15] | growth [16] | growth [17] | growth [18] | growth [19] |
| --- | --- | --- | --- | --- | --- | --- | --- | --- | --- | --- | --- | --- | --- | --- | --- | --- | --- | --- | --- |
| CC1CCN(Cc2ccc(NC(=O)c3cc4ccc5cccnc5c4[nH]3)cc2)CC1 | 2.24% (active) | 8.98% (active) | 10.2% | 23.2% | -3.5% (active) | 37.4% | 8.44% (active) | -40.6% (active) | -22.5% (active) | 22.2% | 6.27% (active) | 14.5% | 64.6% | 14.7% | 41.6% | 2% (active) | -65.4% (active) | 8.82% (active) | -31.9% (active) |
| COc1ccc(-c2nsc3c2NC(=O)CC3c2ccc3c(c2)OCO3)cc1 (stereo not drawn) | 14.8% | 0.385% (active) | -1.91% (active) | 36% | 11.3% | 42.8% | -9% (active) | 60.2% | 18.2% | 29.4% | 3.39% (active) | 7.61% (active) | 57.5% | 12.2% | 3.81% (active) | 25.8% | 42.7% | 37.9% | 56.5% |
| C[C@@H](C[C@H](CC1CC1)c1ccccc1)c1ccc2ccccc2c1 | 106% | 104% | 96.7% | 106% | 117% | 98.5% | 96.9% | 106% | 102% | 107% | 105% | 85% | 101% | 101% | 98.9% | 99.9% | 103% | 98.4% | 107% |
| CCCCN(CCCC)CCC(O)c1cc2ccc(C(F)(F)F)cc2c2cc(C(F)(F)F)ccc12 (stereo not drawn) | 55.3% | 5.28% (active) | 47.8% | 33.2% | 7.74% (active) | 63.3% | 48.7% | 41.6% | 18.8% | 27.3% | 8.42% (active) | 60.9% | 72.6% | 45.2% | 35.6% | 38.9% | 40.8% | -58.4% (active) | 77.2% |
| O=C1C2=C(C(=O)c3c(O)ccc(O)c31)N(c1ccc(N3CCOCC3)nc1)Cc1ccccc1O2 | -98% (active) | -17.5% (active) | -91.6% (active) | -89.6% (active) | -92.1% (active) | -42.5% (active) | -72.1% (active) | -92% (active) | -89.3% (active) | -77.4% (active) | -47.7% (active) | -19.8% (active) | 12.2% | 0.735% (active) | 1.08% (active) | -75% (active) | -66.7% (active) | -66.8% (active) | -77% (active) |
| CC(CN1CCN(C)CC1)CN1c2ccccc2Sc2ccc(C(F)(F)F)cc21 (stereo not drawn) | 61.7% | -31.2% (active) | 62.9% | 27.6% | 18.7% | 52.2% | 67.5% | 30% | 0.817% (active) | 6.79% (active) | -49.9% (active) | 45.5% | 63.1% | 1% (active) | 31.3% | -82.7% (active) | -40.4% (active) | -2.88% (active) | 22.4% |
| CC(=O)c1ccc(-n2c(-c3cc(-c4ccsc4)n[nH]3)n[nH]c2=S)cc1 | 110% | 105% | 106% | 105% | 106% | 107% | 97.5% | 101% | 97.8% | 96.5% | 94.1% | 91.2% | 101% | 102% | 84.3% | 101% | 95.9% | 99% | 98.8% |
| CCCCNCC(O)c1cc2c(Cl)cc(Cl)cc2c2cc(C(F)(F)F)ccc12 (stereo not drawn) | -98% (active) | -69.1% (active) | -60.8% (active) | -74.8% (active) | -94.7% (active) | -80.5% (active) | -81.7% (active) | -72.4% (active) | -86.5% (active) | -60.4% (active) | -84.4% (active) | -87.6% (active) | -71.5% (active) | -95.5% (active) | -89.6% (active) | -35.4% (active) | -84.4% (active) | -77.8% (active) | -88.4% (active) |
| Nc1nc(N)c2cc(CNc3ccc(Cl)c(Cl)c3)ccc2n1 | 44.6% | -72.3% (active) | 47.1% | -23.9% (active) | 26.5% | 35% | 23.7% | 32.4% | -69.7% (active) | 9.76% (active) | -75.2% (active) | 40.1% | 31.5% | -78.1% (active) | 22.5% | 15.4% | 21% | -54.8% (active) |  |
| COc1c(B(O)O)cccc1-c1nc2c(F)cc3n[nH]c(C)c3c2c2c1CCCC2 | 15% | 17.8% | 55.9% | 25.5% | -19.3% (active) | 17.5% | 4.1% (active) | 18.8% | 41.1% | 18.3% | 17% | -21.6% (active) | 18.1% | 13.6% | 27.3% | 20.4% | 3.54% (active) | 11.8% | 25% |
| COc1cc(C)cc2oc3oc(=O)c(-c4csc(-c5cc6ccccc6oc5=O)n4)cc3c(=O)c12 | 113% | 112% | 105% | 99.5% | 102% | 105% | 99.3% | 115% | 104% | 114% | 110% | 113% | 99.3% | 110% | 104% | 99.9% | 99.2% | 94.6% | 109% |
| C#CC[C@@H]1C[C@]2(C)[C@H]3CC[C@@H]4[C@H]5C(C(=C)C)CC[C@]5(C(=O)NCCN(CCN)CCN)CC[C@@]4(C)[C@]3(C)CC[C@H]2C(C)(C)[C@H]1OC(C)=O (stereo partly drawn) | 95.1% | 2.56% (active) | 85.7% | 33% | -66.1% (active) | 87.6% | 95.2% | 109% | 91.3% | -52.9% (active) | 46.8% | 103% | 69.8% | -28.4% (active) | 79.9% | 96.5% | 103% | 65.5% |  |
| COc1ccc(/C=C/C(=O)c2ccc(NC(=O)CSc3nnc(-c4ccc(OC)cc4)n3-c3ccccc3)cc2)cc1 | 104% | 78.1% | 96.8% | 90.9% | 108% | 101% | 100% | 91.9% | 92.7% | 96.4% | 103% | 91.7% | 94.1% | 87.1% | 106% | 95.1% | 89.4% | 102% | 106% |
| O=c1[nH]c2ccccc2n2cc3cccnc3c12 | 87.5% | 47.2% | 116% | 65.7% | 80.8% | 79.3% | 75.5% | 97.1% | 84.1% | 70.2% | 42.3% | 86.2% | 71% | 76.6% | 84.7% | 73.2% | 53% | 65.6% | 107% |
| CC(=O)[C@H]1CC[C@H]2[C@@H]3CC[C@H]4CC=CC[C@]4(C)[C@H]3CC[C@]12C | 111% | 84.9% | 84% | 99.4% | 98.2% | 102% | 91.6% | 75.6% | 90.3% | 89.8% | 79.4% | 74.1% | 98.1% | 102% | 58% | 98.8% | 79.9% | 95.4% | 89.1% |
